Results on 17 molecules are retold here after PubChem BioAssay (NCATS).

The nature of experiment [1]: qHTS for differential inhibitors of proliferation of Plasmodium falciparum line 7G8 (AID 1815).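 Also: parasite growth measured after three days of incubation.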 Also: potency is read from the fitted curve at half-maximal effect.
Experiment [2] in a line: qHTS for differential inhibitors of proliferation of Plasmodium falciparum line GB4 (AID 1816).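 Also: parasite growth measured after 72 h incubation.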 Also: potency is read from the fitted curve at half-maximal effect. Conditions: Potency: Plasmodium falciparum GB4 proliferation inhibition. In general terms: qHTS replaces the single test concentration by a dilution series.
The nature of experiment [3]: qHTS for differential inhibitors of proliferation of Plasmodium falciparum line Dd2 (AID 1882). Also: nearly all actives have a fitted effect of over 65% in size. Also: potency is read from the fitted curve at half-maximal effect. Conditions: Potency: Plasmodium falciparum Dd2 proliferation inhibition. The gist of the method:
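RBC culture, 0.3% parasitemia / 2.5% Hct final; cpd added by pin tool in DMSO; 72 h, 37 C, 5% CO2; lysis buffer + SYBR Green I, o/n RT dark; FI 485/535; norm. to artemisinin 0.29 uM and DMSO.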

For experiment [4], the target named is RecQ-like DNA helicase BLM (Homo sapiens) (UniProt P54132). Nature of the experiment: qHTS Validation Assay for Inhibitors of Bloom's syndrome helicase (BLM) (AID 2364). Summed up:
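Forked 20-bp duplex substrate (200 nM, TAMRA/BHQ-2) plus 2 mM ATP added after 15 min compound preincubation with 50 nM enzyme, pH 8.0, poly(dI-dC) 2.5 ug/ml. Strand separation followed by fluorescence (525/598 nm) over 2 h, normalized to enzyme-free and DMSO controls.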

Experiment [5] is described as follows: qHTS Assay for Modulators of Human Peripheral Myelin Protein 22 (PMP22) Expression/Activity (AID 1967; active = well fitted curve in the direction sought with a large enough effect in the signal ratio; the % refers to the signal ratio). Summed up: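 Readout is the corrected green/red luminescence ratio after 24 h compound exposure, normalised to untreated cells (0%). Engineered MSC80 mouse Schwann cells express green luciferase from the mouse Pmp22 promoter and red luciferase from EF-alpha as internal control.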

The nature of experiment [6]: qHTS assay to identify inhibitors of the type 1 interferon - major histocompatibility complex class I in skeletal muscle: Counter screen cell viability and HiBit confirmation (AID 1347412). Also: potency is read from the fitted curve at half-maximal effect; nearly all actives have a fitted effect of over 60% in size. Conditions: iHSKM muscle cells + IFN-b, HiBiT or CellTiter-Glo, 24 h; HiBiT. Summed up:
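After 24 h with human IFN-beta (4 ng/ml) and compound titrations (top 46 uM final, 1:3, 12 points), HLA-B HiBit myoblasts were lysed for either Nano-Glo HiBiT luminescence or CellTiter Glo viability on paired plates.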

Records with an inconclusive call do not appear. The source made the active and inactive calls. Unless noted, calls follow the shape of the dose curve; as a rule, active = well fitted curve in the direction sought with a large enough effect; inconclusive = small, poorly fitted or top-dose-only effect, or another doubt; inactive = no such curve, though single readings can be large; an effect the other way counts as inactive or inconclusive.

Chain of RecQ-like DNA helicase BLM (Homo sapiens) (P54132 whole entry, looked up): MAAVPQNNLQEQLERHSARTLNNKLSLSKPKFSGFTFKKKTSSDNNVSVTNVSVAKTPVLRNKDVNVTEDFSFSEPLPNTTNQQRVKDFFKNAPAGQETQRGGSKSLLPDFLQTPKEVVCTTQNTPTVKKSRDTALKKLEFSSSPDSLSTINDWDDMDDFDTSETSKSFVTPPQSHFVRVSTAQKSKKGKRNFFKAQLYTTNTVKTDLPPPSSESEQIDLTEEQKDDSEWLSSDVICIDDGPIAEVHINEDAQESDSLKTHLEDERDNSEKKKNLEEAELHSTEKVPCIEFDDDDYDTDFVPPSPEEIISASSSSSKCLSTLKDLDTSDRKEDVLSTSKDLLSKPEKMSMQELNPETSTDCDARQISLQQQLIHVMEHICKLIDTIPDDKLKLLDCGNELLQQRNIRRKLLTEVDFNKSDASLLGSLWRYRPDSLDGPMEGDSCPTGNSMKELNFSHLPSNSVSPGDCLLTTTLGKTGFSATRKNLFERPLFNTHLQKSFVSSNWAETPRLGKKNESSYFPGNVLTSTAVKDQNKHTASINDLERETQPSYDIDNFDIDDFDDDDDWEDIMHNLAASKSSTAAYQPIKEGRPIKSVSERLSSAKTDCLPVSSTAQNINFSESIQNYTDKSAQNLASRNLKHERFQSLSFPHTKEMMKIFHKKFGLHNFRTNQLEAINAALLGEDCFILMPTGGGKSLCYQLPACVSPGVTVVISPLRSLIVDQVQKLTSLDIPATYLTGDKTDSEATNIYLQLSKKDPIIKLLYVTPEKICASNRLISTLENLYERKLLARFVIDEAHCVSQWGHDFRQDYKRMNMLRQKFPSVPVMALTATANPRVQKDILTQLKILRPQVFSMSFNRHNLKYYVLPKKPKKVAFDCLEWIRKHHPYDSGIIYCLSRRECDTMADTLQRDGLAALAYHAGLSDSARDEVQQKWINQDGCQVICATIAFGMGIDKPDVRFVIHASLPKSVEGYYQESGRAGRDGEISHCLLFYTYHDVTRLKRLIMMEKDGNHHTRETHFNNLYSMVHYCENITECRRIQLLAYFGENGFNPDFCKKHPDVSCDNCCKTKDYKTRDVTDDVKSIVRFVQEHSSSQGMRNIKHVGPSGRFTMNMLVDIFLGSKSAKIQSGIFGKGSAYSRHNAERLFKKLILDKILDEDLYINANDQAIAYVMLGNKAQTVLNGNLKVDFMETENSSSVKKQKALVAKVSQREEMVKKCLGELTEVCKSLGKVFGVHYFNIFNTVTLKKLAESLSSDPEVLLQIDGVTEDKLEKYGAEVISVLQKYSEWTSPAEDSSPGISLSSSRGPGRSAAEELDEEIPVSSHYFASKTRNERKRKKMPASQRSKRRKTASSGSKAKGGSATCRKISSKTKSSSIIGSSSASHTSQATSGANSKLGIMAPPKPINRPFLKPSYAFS

As to `COc1ccc2c(c1O)-c1cccc3c1C(C2)N(C)CC3` (stereo not drawn), the results for the Potency in experiment [1], in experiment [2] and in experiment [3] were 8.91 µM (active), 8.91 µM (active) and 11.2 µM (active), respectively. In addition, the outcome in experiment [4] was inactive.
Consider `COc1cc(C[C@@H](C)N)c(OC)cc1I`, for which the results for the Potency in experiment [2] and in experiment [3] were 12.6 µM (active) and 7.08 µM (active), respectively. In experiment [4], the outcome was inactive.
Turning to `NC(Cn1ccc(=O)[nH]c1=O)C(=O)O` (stereo not drawn), the Potency entry in experiment [1], in experiment [2] and in experiment [3] was “inactive” each time. Also, in experiment [5], the outcome was inactive.
For `COC(=O)C(N)CCCN=C(N)N[N+](=O)[O-]` (stereo not drawn), the Potency result in experiment [1], in experiment [2] and in experiment [3] was “inactive” each time. Also, the molecule was called inactive in experiment [5].
Consider `C=CCN1CC[C@@]2(C)c3cc(O)ccc3CC1[C@@H]2C`, for which the values for the Potency in experiment [1] and in experiment [2] were 7.94 µM (active) and 12.6 µM (active), respectively. In addition, the molecule was called inactive in experiment [5] and in experiment [4].
As for `CCN1C[C@]2(C)CC[C@H](O)[C@@]34[C@@H]5C[C@@H]6[C@@H](OC)C[C@@](O)(C5[C@H]6O)[C@@H](C[C@@H]23)[C@@H]14`, the Potency entry in experiment [1] and in experiment [3] was “inactive” in each case. In addition, in experiment [5], the molecule was classed as inactive.
As to `Nc1ncnc2c1ncn2[C@@H]1O[C@H](COP(=O)(O)CP(=O)(O)OP(=O)(O)O)[C@H](O)[C@H]1O`, the Potency result in experiment [1], in experiment [2] and in experiment [3] was “inactive” throughout. In addition, the result in experiment [5] was inactive.
Turning to `O=C1/C(=C\c2ccccc2)C[C@@]2(O)[C@H]3Cc4ccc(O)c5c4[C@@]2(CCN3CC2CC2)[C@H]1O5`, the Potency in experiment [6] is 3.52 µM (active).
On to `C[N+]1(C)C2CC(OC(=O)C(CO)c3ccccc3)CC1C1OC12` (stereo not drawn), for which the Potency entry in experiment [1], in experiment [2] and in experiment [3] was “inactive” throughout. Besides, the call in experiment [5] and in experiment [4] was inactive.
With `CCCN1CCC[C@@H](c2cccc(C#N)c2)C1`, in experiment [3], the Potency result was “inactive”. Moreover, the molecule was called inactive in experiment [5].
Turning to `CC12CCC3C(CCC4=C(O)C(=O)CCC43C)C1CCC2=O` (stereo not drawn), the Potency entry in experiment [2] and in experiment [3] was “inactive” in each case. The result in experiment [5] and in experiment [4] was inactive.
As for `CN1C[C@@H](CS(=O)(=O)N(C)C)C[C@@H]2c3cccc4c3c(cn4C)C[C@H]21`, the result in experiment [4] was inactive.
For the molecule `CCCN1CCCC(c2cccc(O)c2)C1` (stereo not drawn), the figures for the Potency in experiment [1] and in experiment [2] were 8.91 µM (active) and 12.6 µM (active), respectively. In addition, the outcome in experiment [5] and in experiment [4] was inactive.
Turning to `NCC#Cc1ccccc1`, the Potency entry in experiment [2] and in experiment [3] was “inactive” each time.
On to `CCCCN1C2CCC1CC(OC(c1ccc(F)cc1)c1ccc(F)cc1)C2` (stereo not drawn), for which the Potency was 2 µM (active) in experiment [1], 1.58 µM (active) in experiment [2] and 3.98 µM (active) in experiment [3].
With `CCCN(CCC)[C@@H]1CCc2c(F)ccc(O)c2C1`, the Potency in experiment [1] is 1.12 µM (active); in experiment [2], 0.355 µM (active); in experiment [3], 1.41 µM (active). For the same molecule, in experiment [4], the molecule was called inactive.
Take `CC1Cc2cc3c(cc2C(c2ccc(N)cc2)=NN1)OCO3` (stereo not drawn): in experiment [1], the Potency was 12.6 µM (active).
